# Source: PubChem BioAssay (EPA / NIEHS)
# Inconclusive results are not listed. Activity calls are given as the source filed them. Rule for the calls, unless noted: active = hit-call score of the fitted dose curve at least 0.9, where 1 is the maximum; inactive = score below 0.9.
# Tests used:
# [1] = read-out: Monocyte Chemoattractant Protein-1 (MCP1), CCL2 (gene 6347); test: BSK_LPS_MCP1: BioMAP Diversity Plus: LPS Assay for Monocyte Chemoattractant Protein-1 (MCP1) Biomarker Activity (AID 2283081); details: primary human HUVEC with PBMC; actives raise or lower the signal;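 for AC50: co-culture stimulated with LPS; secreted MCP-1 protein quantified by ELISA in culture supernatant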
# Summary of the method: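 Values derive from bidirectional fitting against DMSO of ELISA-measured MCP-1 in a human primary endothelial and mononuclear cell co-culture, 24 h after chemical addition under LPS activation.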
# [2] = BSK_LPS_PGE2: BioMAP Diversity Plus: LPS Assay for Prostaglandin E2 (PGE2) Biomarker Activity (AID 2283082); details: primary human HUVEC with PBMC; actives raise or lower the signal;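 for AC50: secreted prostaglandin E2 measured by ELISA in LPS-stimulated co-culture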
# Summary of the method: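 LPS-activated HUVEC/PBMC co-culture; cmpd dosed, 24 h; PGE2 by ELISA; bidirectional fit vs DMSO; SRB (0.1%, TCA-fixed, 560 nm) in parallel plates for overt cytotox.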
# [3] = read-out: Macrophage colony-stimulating factor (MCSF), CSF1 (gene 1435); test: BSK_LPS_MCSF: BioMAP Diversity Plus: LPS Assay for Macrophage colony-stimulating factor (MCSF) Biomarker Activity (AID 2283083); details: primary human HUVEC with PBMC; actives raise or lower the signal
# Summary of the method: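 Bidirectional fit versus DMSO of ELISA-measured M-CSF in co-cultured human umbilical vein endothelial cells and PBMC, sampled 24 h after dosing.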
# [4] = read-out: Tissue Factor, F3 (gene 2152); test: BSK_LPS_TissueFactor: BioMAP Diversity Plus: LPS Assay for Tissue Factor Biomarker Activity (AID 2283084); details: primary human HUVEC with PBMC; actives raise or lower the signal
# Summary of the method: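 Read-out: CD142 ELISA, 24 h. System: LPS-driven human endothelial/PBMC co-culture. Analysis: up- or down-signal fitted against DMSO.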
# [5] = read-out: Tumor necrosis factor (Homo sapiens) (UniProt P01375); test: BSK_LPS_TNFa: BioMAP Diversity Plus: LPS Assay for Tumour Necrosis Factor alpha (TNFa) Biomarker Activity (AID 2283085); details: primary human HUVEC with PBMC; actives raise or lower the signal
# Summary of the method: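 Read-out is ELISA of TNFa in primary human endothelial cell–PBMC co-cultures at 24 h after compound. Activity in either direction was fitted against DMSO.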
# [6] = read-out: Vascular cell adhesion molecule 1 (VCAM1), VCAM1 (gene 7412); test: BSK_LPS_VCAM1: BioMAP Diversity Plus: LPS Assay for Vascular cell adhesion molecule 1 (VCAM1) Biomarker Activity (AID 2283086); details: primary human HUVEC with PBMC; actives raise or lower the signal
# Summary of the method: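 HUVEC + PBMC co-culture, LPS system; compound 24 h; VCAM-1 by ELISA; bidirectional fit vs DMSO control; parallel SRB (0.1%, TCA-fixed, 560 nm) for cytotoxicity.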
# [7] = read-out: CD38, CD38 (gene 952); test: BSK_SAg_CD38: BioMAP Diversity Plus: SAg Assay for CD38 Biomarker Activity (AID 2283087); details: primary human HUVEC with PBMC; actives raise or lower the signal
# Summary of the method: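 Human HUVEC plus PBMC co-culture stimulated with superantigen; CD38 measured by ELISA 24 h after chemical dosing. Fluorescence read-out, bidirectional fit against DMSO; cytotoxicity tracked in parallel by SRB and Alamar Blue.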
# [8] = read-out: CD40, CD40 (gene 958); test: BSK_SAg_CD40: BioMAP Diversity Plus: SAg Assay for CD40 Biomarker Activity (AID 2283088); details: primary human HUVEC with PBMC; actives raise or lower the signal
# Summary of the method: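 Endpoint derived by fitting increases or decreases versus DMSO controls. CD40 is detected by fluorescence ELISA in a human vascular co-culture of endothelium and PBMC at 24 h.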
# [9] = read-out: CD69, CD69 (gene 969); test: BSK_SAg_CD69: BioMAP Diversity Plus: SAg Assay for CD69 Biomarker Activity (AID 2283089); details: primary human HUVEC with PBMC; actives raise or lower the signal;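 for AC50: cell surface CD69 protein quantified by ELISA with fluorescence detection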
# Summary of the method: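 ELISA, fluorescence read-out: CD69 on human umbilical vein endothelial cell + PBMC co-culture, 24 h post-dosing. Gain or loss of signal fitted bidirectionally against DMSO baseline.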
# [10] = read-out: Monocyte Chemoattractant Protein-1 (MCP1), CCL2 (gene 6347); test: BSK_SAg_MCP1: BioMAP Diversity Plus: SAg Assay for Monocyte Chemoattractant Protein-1 (MCP1) Biomarker Activity (AID 2283090); details: primary human HUVEC with PBMC; actives raise or lower the signal
# Summary of the method: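 MCP-1 levels in the endothelial–PBMC SAg co-culture were quantified by ELISA at 24 h post-dosing; both increases and decreases versus DMSO scored. Cytotoxicity monitored by SRB total protein in parallel cultures.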
# [11] = read-out: Monokine induced gamma interferon (MIG), CXCL9 (gene 4283); test: BSK_SAg_MIG: BioMAP Diversity Plus: SAg Assay for Monokine induced gamma interferon (MIG) Biomarker Activity (AID 2283092); details: primary human HUVEC with PBMC; actives raise or lower the signal
# Summary of the method: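 ELISA readout of MIG/CXCL9; primary human umbilical vein endothelial cells co-cultured with peripheral blood mononuclear cells; 24 h post-dose; gain/loss fit vs DMSO baseline.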
# [12] = BSK_SAg_PBMCCytotoxicity: PBMC Cytotoxicity Assessment in the BioMAP Diversity Plus: SAg Assay (AID 2283093); details: primary human HUVEC with PBMC;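 note: PBMC viability measured as Alamar Blue reduction fluorescence at 546/580 nm; fitted both ways against DMSO so a hit may be loss or gain of signal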;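 for AC50: PBMC superantigen activated with SEB plus TSST-1 one hour after compound addition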
# Summary of the method: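 Human umbilical vein endothelial cells co-cultured with PBMC; PBMC (75,000/well) pre-treated with compound 1 h, then activated with SEB and TSST-1 (20 ng/mL final each) for 90 h. Alamar Blue added 6 h, fluorescence 546/580 nm; bidirectional fit versus DMSO.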
# [13] = read-out: Interleukin-8 (IL8), CXCL8 (gene 3576); test: BSK_SAg_IL8: BioMAP Diversity Plus: SAg Assay for Interleukin-8 (IL8) Biomarker Activity (AID 2283094); details: primary human HUVEC with PBMC; actives raise or lower the signal
# Summary of the method: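 ELISA read-out of IL-8 in a primary human vascular co-culture (umbilical vein endothelium plus PBMC), taken 24 h after compound addition. Values derive from bidirectional fits against DMSO negative controls.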
# [14] = BSK_SAg_SRB: Viability Assessment in the BioMAP Diversity Plus: SAg Assay (AID 2283096); details: primary human HUVEC with PBMC;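 note: cells read one day after compound addition; hits may be either gain or loss of signal compared with DMSO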
# Summary of the method: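 Endothelial/PBMC primary human co-culture; compound 24 h; fix 10% TCA, stain 0.1% SRB, A560; protein content as cytotoxicity proxy; bidirectional curve fit, DMSO = baseline.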
# [15] = molecular target: human CYP1A1, CYP1A1 (gene 1543) (UniProt P04798); test: NVS_ADME_hCYP1A1: NovaScreen (NVS) CYP450-related Enzyme Activity (ADME) Assay for human CYP1A1 (AID 2283100; active = hit-call score of the fitted dose curve at least 0.9, where 1 is the maximum)
# Sequence of human CYP1A1, CYP1A1 (gene 1543) (P04798 whole entry, looked up): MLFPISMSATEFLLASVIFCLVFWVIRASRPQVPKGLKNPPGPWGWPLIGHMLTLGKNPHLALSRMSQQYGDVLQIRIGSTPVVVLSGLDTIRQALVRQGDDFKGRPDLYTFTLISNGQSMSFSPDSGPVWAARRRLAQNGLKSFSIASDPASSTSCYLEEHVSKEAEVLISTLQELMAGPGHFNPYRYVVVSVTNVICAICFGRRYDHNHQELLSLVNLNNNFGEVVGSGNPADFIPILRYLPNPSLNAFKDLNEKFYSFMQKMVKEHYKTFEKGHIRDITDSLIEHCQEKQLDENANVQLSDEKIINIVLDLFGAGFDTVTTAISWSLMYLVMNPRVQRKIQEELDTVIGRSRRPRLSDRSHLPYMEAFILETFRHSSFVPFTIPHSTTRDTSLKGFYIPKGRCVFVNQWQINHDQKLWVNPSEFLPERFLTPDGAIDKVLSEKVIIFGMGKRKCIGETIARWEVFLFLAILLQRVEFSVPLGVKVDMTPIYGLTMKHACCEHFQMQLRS
# Summary of the method: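 Inhibition of recombinant CYP1A1 turnover was assessed fluorometrically in a biochemical format 1 h after compound exposure. Testing began at 10 uM in duplicate and progressed to concentration series reaching 20 uM, with on-plate positive and negative controls.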
# [16] = molecular target: human CYP2A6, CYP2A6 (gene 1548) (UniProt P11509); test: NVS_ADME_hCYP2A6: NovaScreen (NVS) CYP450-related Enzyme Activity (ADME) Assay for human CYP2A6 (AID 2283099; active = hit-call score of the fitted dose curve at least 0.9, where 1 is the maximum)
# Sequence of human CYP2A6, CYP2A6 (gene 1548) (P11509 whole entry, looked up): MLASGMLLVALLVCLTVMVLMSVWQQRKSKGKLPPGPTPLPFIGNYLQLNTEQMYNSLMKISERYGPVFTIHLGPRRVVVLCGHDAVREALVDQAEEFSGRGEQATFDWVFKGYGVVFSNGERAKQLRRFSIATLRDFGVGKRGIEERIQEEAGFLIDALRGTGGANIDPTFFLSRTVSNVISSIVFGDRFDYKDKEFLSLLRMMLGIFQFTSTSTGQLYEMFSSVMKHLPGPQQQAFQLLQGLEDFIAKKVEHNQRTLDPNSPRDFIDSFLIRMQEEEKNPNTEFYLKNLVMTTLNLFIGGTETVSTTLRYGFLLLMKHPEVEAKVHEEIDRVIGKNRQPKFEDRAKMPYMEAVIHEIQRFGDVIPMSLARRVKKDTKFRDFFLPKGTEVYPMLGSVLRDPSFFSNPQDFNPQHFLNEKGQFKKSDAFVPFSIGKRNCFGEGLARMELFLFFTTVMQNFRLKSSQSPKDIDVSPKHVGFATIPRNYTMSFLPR
# Summary of the method: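 Loss of fluorescence signal relative to acetonitrile vehicle reported CYP2A6 inhibition in a cell-free system using insect-cell-derived enzyme. Readings were taken at 0.5 h; top concentration in follow-up dose series was 20 uM.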
# [17] = BSK_SAg_Proliferation: Cell Proliferation Assessment in the BioMAP Diversity Plus: SAg Assay (AID 2283095); details: primary human HUVEC with PBMC;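 note: relative cell number as total protein by SRB absorbance in sub-confluent culture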
# Summary of the method: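 Cells (endothelium plus PBMC, human primary) were dosed with chemical, cultured 96 h, fixed in 10% TCA and stained with 0.1% SRB. Absorbance at 560 nm gave relative protein, fitted bidirectionally relative to DMSO.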
# Sequence of Tumor necrosis factor (Homo sapiens) (P01375 whole entry, looked up): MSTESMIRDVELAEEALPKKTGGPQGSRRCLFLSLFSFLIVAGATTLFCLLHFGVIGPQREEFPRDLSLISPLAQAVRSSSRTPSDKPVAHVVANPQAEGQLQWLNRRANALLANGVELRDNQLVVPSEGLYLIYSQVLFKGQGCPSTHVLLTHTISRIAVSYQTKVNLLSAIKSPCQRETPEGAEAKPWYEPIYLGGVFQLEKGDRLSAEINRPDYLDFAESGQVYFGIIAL
smiles,measurement,setting,value
O=C(O)CC(O)(CC(=O)O)C(=O)O,outcome,[1],inactive
same,outcome,[2],inactive
same,outcome,[3],inactive
same,outcome,[4],inactive
same,outcome,[5],inactive
same,outcome,[6],inactive
same,outcome,[7],inactive
same,outcome,[8],inactive
same,outcome,[9],inactive
same,outcome,[10],inactive
same,outcome,[11],inactive
same,outcome,[12],inactive
same,outcome,[13],inactive
same,outcome,[14],inactive
O=C(Oc1ccccc1)c1cccc(C(=O)Oc2ccccc2)c1,outcome,[1],inactive
same,outcome,[2],inactive
same,outcome,[3],inactive
same,outcome,[4],inactive
same,outcome,[5],inactive
same,outcome,[6],inactive
same,outcome,[7],inactive
same,outcome,[8],inactive
same,outcome,[9],inactive
same,outcome,[10],inactive
same,outcome,[11],inactive
same,outcome,[12],inactive
same,outcome,[13],inactive
same,outcome,[14],inactive
CN(C)CCCN1c2ccccc2Sc2ccc(Cl)cc21,AC50,[1],26 µM (active)
same,outcome,[2],inactive
same,AC50,[3],30.1 µM (active)
same,outcome,[4],inactive
same,AC50,[5],27.8 µM (active)
same,AC50,[6],29.9 µM (active)
same,AC50,[7],28.8 µM (active)
same,AC50,[8],29.5 µM (active)
same,AC50,[9],28.6 µM (active)
same,AC50,[12],16.4 µM (active)
same,AC50,[14],28.3 µM (active)
same,outcome,[15],inactive
O=C1c2c(O)cccc2Cc2cccc(O)c21,outcome,[1],inactive
same,outcome,[2],inactive
same,outcome,[3],inactive
same,outcome,[4],inactive
same,outcome,[5],inactive
same,outcome,[6],inactive
same,outcome,[7],inactive
same,outcome,[8],inactive
same,outcome,[9],inactive
same,outcome,[10],inactive
same,outcome,[11],inactive
same,outcome,[12],inactive
same,outcome,[13],inactive
same,outcome,[14],inactive
C=CCc1ccc(OC)c(OC)c1,outcome,[1],inactive
same,outcome,[2],inactive
same,outcome,[3],inactive
same,outcome,[4],inactive
same,AC50,[5],11 µM (active)
same,outcome,[6],inactive
same,outcome,[7],inactive
same,outcome,[8],inactive
same,outcome,[9],inactive
same,outcome,[10],inactive
same,outcome,[11],inactive
same,outcome,[12],inactive
same,outcome,[13],inactive
same,outcome,[14],inactive
same,outcome,[16],inactive
CC1(C)C(=O)NC(=O)N1CO,outcome,[1],inactive
same,AC50,[2],0.749 µM (active)
same,outcome,[3],inactive
same,outcome,[4],inactive
same,outcome,[5],inactive
same,outcome,[6],inactive
same,outcome,[7],inactive
same,outcome,[8],inactive
same,outcome,[9],inactive
same,outcome,[10],inactive
same,outcome,[11],inactive
same,outcome,[12],inactive
same,outcome,[13],inactive
same,outcome,[17],inactive
same,outcome,[14],inactive
same,outcome,[16],inactive
